The list is not random: actives were taken first. Their share in the collection is about 11%.
AmpC inh no detg: inhibitors of E. coli AmpC beta-lactamase without detergent; P00811; AmpC nitrocefin hydrolysis, absorbance 480 nm, 0.0001% Triton; Potency, µM (titrated, usually from 57.1 µM), without a hit: at the top dose activity change, negative = inhibition, usual class: inhibitors; hit rate 0.52% among 330,000; AID 485341;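 note: plate controls were no compound for no effect and no enzyme for full effect; nearly all actives have a fitted effect of over 20% in size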
Target sequence (P00811 whole entry, looked up): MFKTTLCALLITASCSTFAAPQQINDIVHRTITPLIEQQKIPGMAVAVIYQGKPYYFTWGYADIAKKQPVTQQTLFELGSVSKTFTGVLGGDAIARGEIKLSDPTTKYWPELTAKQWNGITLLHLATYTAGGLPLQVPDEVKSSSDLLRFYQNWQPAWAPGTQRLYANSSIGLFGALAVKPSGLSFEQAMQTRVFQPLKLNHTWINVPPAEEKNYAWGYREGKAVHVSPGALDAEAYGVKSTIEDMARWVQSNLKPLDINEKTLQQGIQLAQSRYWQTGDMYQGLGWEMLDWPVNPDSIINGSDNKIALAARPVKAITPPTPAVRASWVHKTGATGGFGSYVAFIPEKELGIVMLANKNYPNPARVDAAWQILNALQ
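AmpC (5.3 nM in the dispensed reagent) in 20 mM phosphate pH 7.0 with 0.01% (detergent screen) or 0.0001% Triton X-100 was preincubated with compounds for 15 min at room temperature. Nitrocefin was then added from an 800 uM solution, and hydrolysis was followed at 480 nm.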
AMA1 RON2 block: AMA1-RON2 (P. falciparum) interaction inhibition; AlphaScreen AMA1-biotinylated RON2 peptide binding; Potency, µM (top dose mostly 58.2 µM), without a hit: at the top dose activity change, negative = inhibition, actives largely listed as inhibitors; hit rate 0.2% among 360,000; AID 720542;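 note: 0% = vehicle wells and -100% = peptide control; nearly all actives have a fitted effect of over 45% in size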
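AMA1 (3D7) with his tag at 25 nM final met compounds first, then biotinylated RON2 peptide at 25 nM; detection used donor plus acceptor beads, 10 µg/mL apiece, read by AlphaScreen after 30 min at room temperature.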
AmpC detergent: blocks E. coli AmpC beta-lactamase in detergent assay | P00811 | AmpC hydrolysis of nitrocefin, absorbance 480 nm, 0.01% Triton | Potency, µM (titrated, usually from 114 µM), without a hit: at the top dose activity change, negative = inhibition, hits mostly inhibitors | hit rate 0.041% among 370,000 | AID 485294;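 note: 0% = no-compound wells and -100% = no-enzyme wells; nearly all actives have a fitted effect of over 25% in size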
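20 mM phosphate pH 7.0 + 0.01% (detergent screen) or 0.0001% Triton X-100; 5.3 nM AmpC reagent; cpd preinc 15 min RT; nitrocefin (800 uM stock) to start; A480 q20 s × 4 min; Activity was normalised to no-enzyme and no-compound control wells.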
HCV inh: inhibitors of hepatitis C virus infection; hit rate 3.4% among 340,000; Potency, µM (titrated, usually from 41.8 µM), inactives show at the highest dose activity change, negative = inhibition, most hits filed as inhibitors; Huh7.5.1 HCVcc-Cre infection, luciferase reporter, 44 h
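After 44 h co-culture of compound, cells and HCVcc-Cre (~0.5 moi), substrate is added for 15 min at room temperature and luciferase measured over 15 sec. Cells were seeded at 1,000/well and pre-cultured 4 h.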
Pf growth 48h: inhibits P. falciparum growth in the first generation, 48 h; P. falciparum luciferase growth in erythrocytes, 48 h; Potency, µM (series often up to 28.7 µM), without a hit: at the top dose activity change, negative = inhibition, most hits filed as inhibitors; hit rate 5.9% among 310,000; AID 504832
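Luciferase-expressing P. falciparum in infected erythrocytes (2% hematocrit, 0.1% parasitemia final) in RPMI 1640/0.5% Albumax were exposed to compound for 48 hours at 37 C, 5% CO2; growth read as luminescence.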
Pf growth 96h: inhibits malaria parasite growth, 96 h. P. falciparum luciferase reporter growth, 96 h. Potency, µM (highest dose often 28.7 µM), inactives show at the top dose activity change, negative = inhibition, most hits filed as inhibitors. hit rate 6.9% among 320,000. AID 504834
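Plates of compound plus infected erythrocytes (2% hematocrit, 0.05% parasitemia final) incubate 96 hours, 37 C, 5% CO2. Detection reagent added; reduced luminescence from the parasites' luciferase reporter flags inhibition.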
* hit, by the source's call; ? = inconclusive; / = no result shown; [ ] = remark or other dose. Calls come from the whole dose curve; as a rule, active = well fitted curve in the direction sought with a large enough effect; inconclusive = small, poorly fitted or top-dose-only effect, or another doubt; inactive = no such curve, though single readings can be large; an effect the other way counts as inactive or inconclusive. Unless noted, % is set by controls: 0 for no effect and ±100 for the full control effect; potency is the fitted concentration of half-maximal effect.

SMILES	AmpC inh no detg	AMA1 RON2 block	AmpC detergent	HCV inh	Pf growth 48h	Pf growth 96h
Cc1ccc(S(=O)(=O)NCC(=O)OCC(=O)c2cccs2)cc1	-2%	10%	-15%	19%	-2%	13µM*
N=c1n(CCN2CCCCC2)c2ccccc2n1CC(O)COc1ccc(Cl)cc1Cl (stereo unspecified)	/	/	4%	/	/	/
O=C1C(=O)c2ccccc2C(O)=C1CCCCl	-17%	-3%	-5%	?	0.83µM*	1.9µM*
CCOC(=O)c1c(C)[nH]c(CCC(=O)Nc2ccc(C)c(F)c2)c1C	/	/	0%	/	/	/
CC[C@@H]1/C=C(\C)C[C@H](C)C[C@H](OC)[C@H]2O[C@@](O)(C(=O)C(=O)N3CCCC[C@H]3C(=O)O[C@H](/C(C)=C/[C@@H]3CC[C@H](Cl)[C@H](OC)C3)[C@H](C)[C@@H](O)CC1=O)[C@H](C)C[C@@H]2OC	/	/	/	/	-6%	-4%
O=C(N/N=C\c1ccc([N+](=O)[O-])o1)c1ccc(O)cc1	/	/	/	/	2.3µM*	-102%[12.8 µM]
COc1ccc(-c2csc3ncnc(N4CCN(c5ccccc5[N+](=O)[O-])CC4)c23)cc1	-22%	?	9%	16µM*	?	9.3µM*
CCc1ccc(OCC(=O)N/N=C(\C)c2ccc(O)cc2O)cc1	-30%	76%	4%	11µM*	0%	0%
CCc1ccccc1Nc1nc2cc(Cl)c(Cl)cc2nc1-n1nc(C)cc1C	/	/	2%	/	/	/
O=C1NC(=O)/C(=C/c2ccc(N3CCOCC3)o2)N1	2%	-6%	0%	10%	1.5µM*	?
C=CCOC(=O)C1=C(C)NC(SCC(=O)Nc2ccc(C)c(Cl)c2)=C(C#N)C1c1ccco1 (stereo unspecified)	7.9µM*	-1%	?	6.3µM*	4.1µM*	?
Cc1sc2ncnc(N3CCC(C(=O)Nc4cc(Cl)ccc4Cl)CC3)c2c1C	17%	-6%	?	?	?	?
CCc1cccc(NC(=O)CSc2nc3ccsc3c(=O)n2CC)c1	/	/	-9%	/	/	/
O=C(CSc1nc2c([nH]c3ccccc32)c(=O)n1-c1ccc(F)cc1)NCC1CCCO1 (stereo unspecified)	/	/	2%	/	/	/
CSC1=NC2(CCN(C(=O)NC3CCCCC3)CC2)N=C1c1ccc(C(C)(C)C)cc1	/	/	0%	/	/	/
Cc1cc(=O)[nH]c2nnc(SCc3ccc(Cl)c(Cl)c3)n12	/	/	-1%	/	/	/
CCCCOc1ccc(Nc2nc(C)cc(C)c2C#N)cc1	-48%	18%	-7%	-4%	7%	10µM*
CCC(C)Sc1ccc(-c2nc3cnccn3c2NC2CCCCC2)cc1 (stereo unspecified)	38%	44%	4%	?	7.4µM*	7.4µM*
CC(C)Cn1c(N)c(C(=O)CSc2ccc3c(c2)OCCO3)c(=O)n(C)c1=O	-22%	-4%	-2%	2µM*	4%	63%
COc1cc(/C=N/n2cc(-c3ccccc3)[nH]c2=S)cc(OC)c1O	-32%	67%	-8%	2%	12µM*	?
CCN(CC)CCCNc1nc2cc(OC)c(OC)cc2c2nc(-c3cccnc3)nn12	-2%	-13%	-6%	?	4.1µM*	/
COc1ccc(OC)c(CCNC(=O)c2c(C)nn(-c3ccc(F)cc3)c2-n2cccc2)c1	/	/	15%	/	/	/
COc1ccc(-n2c(O)c(C(C)=NCc3ccco3)c(=O)[nH]c2=O)cc1	-8%	0%	-5%	-2%	-3%	?
O=C(NCCO)c1ccc2nc(-c3ccco3)c(-c3ccco3)nc2c1	-7%	?	2%	1%	-1%	/
Fc1ccccc1CNC(=S)NC1CCCCC1	77%	-5%	?	?	-2%	4.1µM*
